Source: PubChem BioAssay (NCATS)
Where “and” joins values, the source holds several entries; their conditions need not be identical. Equal entries are not always repeated. Records with an inconclusive call do not appear. Calls of active or inactive are those of the source. The call rests on the fitted dose curve; in most records, active means well fitted curve in the direction sought with a large enough effect; inconclusive means small, poorly fitted or top-dose-only effect, or another doubt; inactive means no such curve, though single readings can be large; an effect the other way counts as inactive or inconclusive.

How the values were obtained:
[1] = biological target: Cellular tumor antigen p53 (Homo sapiens) (UniProt P04637); assay: Primary qHTS for small molecule compounds that upregulate eGFP-tagged delta133p53alpha (in N-terminal) cells. (AID 2060322); conditions: NCI-H358 eGFP-delta133p53alpha fluorescence, 24 h; activation: hits give high values; further: nearly all actives have a fitted effect of over 75% in size; further: potency means the concentration at half of the fitted maximal effect;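 on activation: cells pre-induced with doxycycline then dosed without doxycycline; series mostly up to about 56 µM; 0% = DMSO vehicle and 100% = reference activator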
Chain of Cellular tumor antigen p53 (Homo sapiens) (P04637 whole entry, looked up): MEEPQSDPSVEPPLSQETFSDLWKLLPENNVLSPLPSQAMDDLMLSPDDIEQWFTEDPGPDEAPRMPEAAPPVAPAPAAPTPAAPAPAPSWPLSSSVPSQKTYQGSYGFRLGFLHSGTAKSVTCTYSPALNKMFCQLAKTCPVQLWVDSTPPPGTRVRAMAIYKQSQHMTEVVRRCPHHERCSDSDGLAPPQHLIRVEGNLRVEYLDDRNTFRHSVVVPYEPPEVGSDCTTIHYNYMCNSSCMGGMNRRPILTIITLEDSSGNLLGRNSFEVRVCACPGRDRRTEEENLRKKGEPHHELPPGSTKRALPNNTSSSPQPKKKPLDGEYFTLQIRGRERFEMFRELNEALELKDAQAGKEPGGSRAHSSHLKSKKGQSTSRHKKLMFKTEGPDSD
Method in brief: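 NCI-H358 cells pre-induced 24 h with 10 ng/ml doxycycline for eGFP-delta133p53alpha, plated dox-free and exposed 24 h at 37C to titrated compounds. Fixed, Hoechst-stained; gated GFP peak intensity by laser scanning cytometry, normalized to DMSO (0%) and 57.5 uM 5-azacytidine (100%).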

[2] = biological target: Aldehyde dehydrogenase, mitochondrial (Homo sapiens) (UniProt P05091); assay: qHTS for Inhibitors of the Aldehyde Dehydrogenase Family (ALDH2) Primary screen (AID 2061308);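 further: plate controls were vehicle for no effect and reference inhibitor for full effect; nearly all actives have a fitted effect of over 55% in size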
[3] = biological target: Retinaldehyde dehydrogenase 3 (Homo sapiens) (UniProt P47895); assay: qHTS for Inhibitors of the Aldehyde Dehydrogenase Family (ALDH1A3) Validation screen (AID 2061312); further: nearly all actives have a fitted effect of over 45% in size; further: potency means the concentration at half of the fitted maximal effect
[4] = biological target: Retinaldehyde dehydrogenase 3 (Homo sapiens) (UniProt P47895); assay: qHTS for Inhibitors of the Aldehyde Dehydrogenase Family (ALDH1A3) Primary screen (AID 2061315);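 further: plate controls were DMSO vehicle for no effect and reference inhibitor for full effect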
[5] = BET inhibitor-based combinations targeting novel dependencies in MECOM-rearranged (r) AML: SET-2 cell line (AID 2202231); conditions: SET-2 AML cells viability, CellTiter-Glo luminescence, 48 h; viability: hits give low values, concentration not given here; further: nearly all actives have a fitted effect of over 35% in size; further: potency means the concentration at half of the fitted maximal effect;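 on viability: plate controls were DMSO treated cells for no effect and wells without cells for full effect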
Method in brief: (§1)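 Each compound was tested at eleven concentrations on cells seeded at 500/well. After two days' incubation, ATP-based luminescence reported viability; responses relative to DMSO and blank wells yielded AUC and cell-line-centred Z-AUC.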

[6] = BET inhibitor-based combinations targeting novel dependencies in MECOM-rearranged (r) AML: OCI-AML3 cell line (AID 2202232); conditions: Potency: OCI-AML3 viability; further: nearly all actives have a fitted effect of over 35% in size; further: potency means the concentration at half of the fitted maximal effect
Method in brief: as §1

[7] = BET inhibitor-based combinations targeting novel dependencies in MECOM-rearranged (r) AML: MV-4-11 cell line (AID 2202233); further: nearly all actives have a fitted effect of over 45% in size; further: potency means the concentration at half of the fitted maximal effect
Method in brief: (§2)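 First, 500 cells per well were seeded; next, drugs were pinned as 11-point doses; then plates sat 48 hr in the incubator; finally CellTiter-Glo was added and luminescence read, with AUC and Z-AUC computed.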

[8] = BET inhibitor-based combinations targeting novel dependencies in MECOM-rearranged (r) AML: HNT-34 cell line (AID 2202234); further: nearly all actives have a fitted effect of over 35% in size; further: potency means the concentration at half of the fitted maximal effect
Method in brief: as §2

[9] = BET inhibitor-based combinations targeting novel dependencies in MECOM-rearranged (r) AML: UCSD-AML1 cell line (AID 2202235); further: nearly all actives have a fitted effect of over 40% in size; further: potency means the concentration at half of the fitted maximal effect
Method in brief: as §2

[10] = BET inhibitor-based combinations targeting novel dependencies in MECOM-rearranged (r) AML: AML-191 cell line (AID 2202236; further: nearly all actives have a fitted effect of over 35% in size; further: potency means the concentration at half of the fitted maximal effect)
Method in brief: as §1

[11] = BET inhibitor-based combinations targeting novel dependencies in MECOM-rearranged (r) AML: AML-194 cell line (AID 2202237; further: nearly all actives have a fitted effect of over 40% in size; further: potency means the concentration at half of the fitted maximal effect)
Method in brief: as §1

CN(C1CCc2c(c3ccccc3n2CC(=O)O)C1)S(=O)(=O)c1ccc(F)cc1 (stereo not drawn)
inactive: activation [1] -3.55% and 0% and -0.955% | Potency [2] | Potency [3] | Potency [4]

Cc1c(C2=CCN(C(=O)N(C)C(C)C)CC2)nnn1-c1cccnc1F
inactive: activation [1] -9.55% | Potency [2] | Potency [3] | Potency [4]

COc1cccc(-c2cc(NCc3ccc4c(c3)OCO4)nc(N)n2)c1
inactive: activation [1] -3.82% | Potency [2] | Potency [3] | Potency [4]

CN(CC(=O)N(Cc1ccc(C2CCCCC2)cc1)c1ccc(C(=O)O)cc1)S(=O)(=O)c1c(F)c(F)c(F)c(F)c1F
inactive: Potency [2] | Potency [3] | Potency [4]
active: Potency [1] 6.75 µM

CC1(C)C(=O)C(C)(C)c2cc(C(=O)Nc3ccc(C(=O)O)cc3)ccc21
inactive: activation [1] -2.39% | Potency [2] | Potency [3] | Potency [4]

CC1(C)[C@H]2C[C@H](C/C=C\CCCC(=O)O)[C@@H](NC(=O)c3csc4ccc(O)cc34)[C@@H]1C2
inactive: activation [1] -4.77% | Potency [2] | Potency [3] | Potency [4]

O=C(NCCCN1CCOCC1)c1cnn2c(-c3ccccc3)cc(-c3ccccc3)nc12
inactive: activation [1] -6.68% | Potency [2] | Potency [3] | Potency [4]

c1ccc(C(OC2CCN(CCCc3nn[nH]n3)CC2)c2ccccc2)cc1
inactive: activation [1] -4.77% | Potency [2] | Potency [3] | Potency [4]

CCCSc1nc(NC2CC2c2ccc(F)c(F)c2)c2nnn(C3CC(OCCO)C(O)C3O)c2n1 (stereo not drawn)
active: Potency [3] 31.6 µM
inactive: activation [1] 16.7% | Potency [2] | Potency [4]

Cc1cccc(-c2nn3c(c2-c2ccnc4ccc(C(N)=O)cc24)CCC3)n1
inactive: activation [1] -7.16% | Potency [2] | Potency [3] | Potency [4] | viability [5] 108% | Potency [6] | Potency [7] | Potency [8] | Potency [9] | Potency [10] | Potency [11]

Fc1ccc(CNc2ncnc3ccc(F)cc23)cc1
inactive: activation [1] -0.393% and 5.25% | Potency [2] | Potency [3] | Potency [4] | Potency [9] | Potency [11]
active: Potency [5] 2.63 µM | Potency [6] 4.17 µM | Potency [7] 5.9 µM | Potency [8] 16.6 µM

O=C(O)CCNc1cc(N2CCc3ccccc3CC2)nc(-c2ccccn2)n1
inactive: activation [1] -6.15% and -0.477% and 0.955% | Potency [2] | Potency [3] | Potency [4] | viability [5] 103% | Potency [6] | Potency [7] | Potency [8] | Potency [9] | Potency [10] | Potency [11]

O=P(O)(O)C(O)(Cc1cccnc1)P(=O)(O)O
inactive: activation [1] 20.9% and -4.4% and 7.64% | Potency [2] | Potency [3] | Potency [4] | viability [5] 110% | Potency [6] | Potency [7] | Potency [8] | Potency [9] | Potency [10] | Potency [11]

OC[C@H]1O[C@@H](Oc2cc(O)cc(/C=C/c3ccc(O)cc3)c2)[C@H](O)[C@@H](O)[C@@H]1O
inactive: activation [1] -6.21% | Potency [2] | Potency [3] | Potency [4] | viability [5] 115% | Potency [6] | Potency [7] | Potency [8] | Potency [9] | Potency [10] | Potency [11]

C[C@H]1CN(C[C@H](Cc2ccccc2)C(=O)NCC(=O)O)CC[C@@]1(C)c1cccc(O)c1
inactive: activation [1] 7.64% | Potency [2] | Potency [3] | Potency [4] | viability [5] 120% | Potency [6] | Potency [7] | Potency [8] | Potency [9] | Potency [10] | Potency [11]

CCCCNc1ncc2c(-c3ccc(CN4CCN(C)CC4)cc3)cn(C3CCC(O)CC3)c2n1 (stereo not drawn)
inactive: Potency [2] | Potency [3] | Potency [4]
active: Potency [1] 21.3 µM | Potency [5] 14.8 µM and 11.8 µM | Potency [6] 6.61 µM and 4.68 µM | Potency [7] 59 nM and 93.4 nM | Potency [8] 1.05 µM and 1.18 µM | Potency [9] 4.17 µM and 3.32 µM | Potency [10] 833 nM and 1.18 µM | Potency [11] 742 nM and 1.05 µM

O=C(c1ccc(C(=O)N2CCC(N3CCCC3)CC2)c(Nc2ccccc2)c1)N1CCC(N2CCCC2)CC1
inactive: activation [1] 3.03% and -7.82% | Potency [2] | Potency [3] | Potency [4] | viability [5] 111% | Potency [6] | Potency [8] | Potency [9] | Potency [10] | Potency [11]
active: Potency [7] 9.34 µM
